DT40 TDP1 no CPT: qHTS for Inhibitors of human tyrosyl-DNA phosphodiesterase 1 (TDP1): qHTS in cells in absence of CPT; DT40 Tdp1-/- hTDP1 cells, no CPT, ATP luminescence, 48 h; Potency, µM (titrated, usually from 46.2 µM), inactives show at the highest dose activity change, negative = growth inhibition, actives largely listed as inhibitors; 420,000 compounds, 15% hits; further: potency means the concentration at half of the fitted maximal effect; nearly all actives have a fitted effect of over 55% in size
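DT40 Tdp1-/-;hTDP1 cells, no CPT (DMSO vehicle only), 400 cells/well; compounds pin-transferred; ≥48 hr, 37 °C; CellTiter-Glo 30 min RT dark, luminescence read.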
IL-1B inflam inh: qHTS for Inhibitors of Inflammasome Signaling: IL-1-beta AlphaLISA Primary Screen; THP-1 LPS/ATP IL-1B secretion, AlphaLISA, 16 h; hits give low values; activity change, % at 57.5 µM; 360,000 compounds, 4.7% hits; in the data active means activity change below about -50%; inconclusive means mostly about -30% to -49%
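THP-1 cells pretreated 1 hr with compounds (up to 57.5 uM final), then stimulated with LPS (250 ng/mL final) plus ATP (1.25 mM final); secreted IL-1B measured by AlphaLISA after 16 hr, decreased signal indicating inhibition.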
HT1080 IDH1KD tx: qHTS for induction of synthetic lethality in tumor cells producing 2HG: qHTS for the HT-1080-IDH1KD cell line; Potency, µM (doses to about 46.1 µM), for the others: top-dose activity, negative = toxicity, usual class: cytotoxic; 360,000 compounds, 2% hits; HT-1080 IDH1 knockdown viability, ATP luminescence, 48 h;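 further: potency means the concentration at half of the fitted maximal effect; 0% = DMSO wells and -100% = cell-free medium wells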
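% activity derives from luminescence (CellTiter-Glo), normalised to DMSO and no-cell wells. HT-1080-IDH1KD cells, 750/well, had 48 h compound exposure at 37 °C.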
TDP1 cell CPT: qHTS for Inhibitors of human tyrosyl-DNA phosphodiesterase 1 (TDP1): qHTS in cells in presence of CPT; chicken DT40 Tdp1-/-;hTDP1 cells + 20 nM CPT, ATP luminescence, 48 h; Potency, µM (highest dose often 46.2 µM), for inactives: at the top dose activity change, negative = growth inhibition, most hits filed as inhibitors; 420,000 compounds, 12% hits; AID 686979, 2013; further: potency means the concentration at half of the fitted maximal effect; nearly all actives have a fitted effect of over 55% in size
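Chicken DT40 Tdp1-/- cells stably complemented with human TDP1 were seeded at 400 cells/well in medium containing 20 nM camptothecin, exposed to pin-transferred compounds, and grown at 37 °C for at least 48 hr. Viability was read as ATP luminescence.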
HT1080NT lethal: qHTS for induction of synthetic lethality in tumor cells producing 2HG: qHTS for the HT-1080-NT fibrosarcoma cell line; Potency, µM (series often up to 46.1 µM), inactives show at the top dose activity, negative = less viability, actives largely listed as cytotoxic; 360,000 compounds, 1.6% hits; HT-1080-NT fibrosarcoma viability, CellTiter-Glo ATP luminescence, 48 h;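 further: NT is the 2HG producing partner of a matched IDH1 knockdown line; potency means the concentration at half of the fitted maximal effect; 0% = DMSO-treated cells and -100% = media-only wells without cells; nearly all actives have a fitted effect of over 55% in size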
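Toxicity toward the 2HG-producing NT line was scored as %Activity, normalised to DMSO and no-cell wells, from CellTiter-Glo luminescence after 48 hours' treatment.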
* = called active by the depositor. Only some compounds are listed: those with a hit (about 19% of all), similar ones and a draw of the others. Unless noted, the call rests on the fitted dose curve; in most records, active means well fitted curve in the direction sought with a large enough effect; inconclusive means small, poorly fitted or top-dose-only effect, or another doubt; inactive means no such curve, though single readings can be large; an effect the other way counts as inactive or inconclusive. Unless noted, on the % scale 0 is the no-effect control and ±100 the full control effect.

Screening Cc1ccc2cc(CN(Cc3cccs3)Cc3nnnn3CC3CCCO3)c(=O)[nH]c2c1C (stereo not drawn) returned DT40 TDP1 no CPT 18µM*, IL-1B inflam inh 12, HT1080 IDH1KD tx -7%, TDP1 cell CPT inconclusive and HT1080NT lethal 0%.
Screening COc1cccc(-c2nnc3n2N=C(c2cc(OC)ccc2OC)CS3)c1 returned DT40 TDP1 no CPT 15µM*, IL-1B inflam inh inconclusive, HT1080 IDH1KD tx -10%, TDP1 cell CPT inconclusive and HT1080NT lethal -2%.
For c1ccc(C(c2ccccc2)N2CC[C@@]3(CCCNC3)C2)cc1 the results were DT40 TDP1 no CPT 26µM* and TDP1 cell CPT inconclusive.
Screening CCn1c2ccccc2c2cc(N)ccc21 returned DT40 TDP1 no CPT inconclusive, IL-1B inflam inh -12, HT1080 IDH1KD tx inconclusive, TDP1 cell CPT 26µM* and HT1080NT lethal inconclusive.
For O=C(Nc1ccc(Cl)c(S(=O)(=O)N2CCOCC2)c1)c1ccccc1-c1ccc(C(F)(F)F)cc1 the results were DT40 TDP1 no CPT 16µM*, IL-1B inflam inh -14, HT1080 IDH1KD tx -15%, TDP1 cell CPT inconclusive and HT1080NT lethal -8%.
For COc1ccc(OC)c(NC(=O)c2ccc3nc(C(C)C)oc3c2)c1 the results were DT40 TDP1 no CPT -1% and TDP1 cell CPT 12%.
Screening O=C(/C=C/c1cc2ccccc2o1)c1ccccc1O returned DT40 TDP1 no CPT inconclusive, IL-1B inflam inh -102*, HT1080 IDH1KD tx -22%, TDP1 cell CPT -6% and HT1080NT lethal inconclusive.
Screening O=C(Nc1ccc(OC(F)F)cc1)c1nc(S(=O)(=O)Cc2ccccc2F)ncc1Cl returned DT40 TDP1 no CPT 1µM* and TDP1 cell CPT 0.45µM*.
`OC(c1ccccc1)(C1CCCCC1)C(CN1CCOCC1)c1ccccc1` (stereo not drawn) gave DT40 TDP1 no CPT 23µM*, IL-1B inflam inh -2, HT1080 IDH1KD tx inconclusive, TDP1 cell CPT 18µM* and HT1080NT lethal inconclusive.
O=C(/C(=C/c1ccncc1)n1ccnc1)c1ccc(Cl)cc1Cl was read as DT40 TDP1 no CPT 13µM*, IL-1B inflam inh -10, HT1080 IDH1KD tx -1%, TDP1 cell CPT 16µM* and HT1080NT lethal -3%.
`COc1ccc(NC(=O)C2CCCN(CCCc3ccccc3)C2)cc1OCC(C)C` (stereo not drawn) gave DT40 TDP1 no CPT 5.2µM*, IL-1B inflam inh -85*, HT1080 IDH1KD tx -11%, TDP1 cell CPT 7.3µM* and HT1080NT lethal inconclusive.
For COc1ccc(NC(=O)Nc2nnc(-c3ccco3)s2)cc1 the results were DT40 TDP1 no CPT 4%, IL-1B inflam inh 32, HT1080 IDH1KD tx 0%, TDP1 cell CPT 0% and HT1080NT lethal -1%.
Cc1nc2cc(-c3cccc(F)c3)nn2c(C)c1CCC(=O)NC(C)c1ccc2c(c1)OCCO2 (stereo not drawn) was read as DT40 TDP1 no CPT inconclusive, IL-1B inflam inh -7, HT1080 IDH1KD tx 1%, TDP1 cell CPT 16µM* and HT1080NT lethal -17%.
`CCOc1ccc(NC(=S)N2CCC(C(O)(c3ccccc3)c3ccccc3)CC2)cc1` gave DT40 TDP1 no CPT inconclusive, IL-1B inflam inh -17, HT1080 IDH1KD tx -13%, TDP1 cell CPT -19% and HT1080NT lethal -13%.
Screening Cc1cc(Br)ccc1NC(=O)CN1C(=O)C2CC=CCC2C1=O (stereo not drawn) returned DT40 TDP1 no CPT inconclusive, IL-1B inflam inh -18, HT1080 IDH1KD tx -4%, TDP1 cell CPT -19% and HT1080NT lethal 1%.
CN(C)c1cc2c(cc1NS(=O)(=O)c1ccccc1)n(C)c(=O)n2C was read as DT40 TDP1 no CPT inconclusive, IL-1B inflam inh 4, HT1080 IDH1KD tx -2%, TDP1 cell CPT inconclusive and HT1080NT lethal -3%.
CCCS(=O)(=O)N1CCCC(C(=O)N2CCC(Cc3ccccc3)CC2)C1 (stereo not drawn) was read as DT40 TDP1 no CPT 15µM*, IL-1B inflam inh -21, HT1080 IDH1KD tx 0%, TDP1 cell CPT inconclusive and HT1080NT lethal 5%.
COc1cccc(CC(=O)Nc2cc(S(=O)(=O)N3CCOCC3)ccc2OC)c1 was read as DT40 TDP1 no CPT -17%, IL-1B inflam inh 7, HT1080 IDH1KD tx -11%, TDP1 cell CPT 7% and HT1080NT lethal -12%.
`CCn1c(O)c(N=NC(=O)CNC(=O)c2ccccc2F)c2ccccc21` gave DT40 TDP1 no CPT inconclusive, IL-1B inflam inh 0, HT1080 IDH1KD tx inconclusive, TDP1 cell CPT inconclusive and HT1080NT lethal inconclusive.
For O=C1[C@@H]2CSCN2C(=O)CN1Cc1c(F)cccc1Cl the results were DT40 TDP1 no CPT 7%, IL-1B inflam inh 34, HT1080 IDH1KD tx 9%, TDP1 cell CPT 17% and HT1080NT lethal 2%.
For Cc1cc(C(=O)CSc2nnc(-c3ccco3)o2)c(C)n1Cc1ccco1 the results were DT40 TDP1 no CPT 23µM*, IL-1B inflam inh -4, HT1080 IDH1KD tx 0%, TDP1 cell CPT 21µM* and HT1080NT lethal -5%.
For CC1CCCCC1NC(=O)CN1c2cccc3cccc(c23)S1(=O)=O (stereo not drawn) the results were DT40 TDP1 no CPT inconclusive, IL-1B inflam inh 29, HT1080 IDH1KD tx -5%, TDP1 cell CPT inconclusive and HT1080NT lethal 0%.
Screening CN(C)S(=O)(=O)c1cccc(-c2csc(=Nc3ccccc3)n2CCCN2CCOCC2)c1 returned DT40 TDP1 no CPT inconclusive, IL-1B inflam inh -25, HT1080 IDH1KD tx -16%, TDP1 cell CPT inconclusive and HT1080NT lethal -13%.
`COC(CNc1ncnc2sc(-c3ccccc3)cc12)OC` gave DT40 TDP1 no CPT inconclusive, IL-1B inflam inh inconclusive, HT1080 IDH1KD tx -1%, TDP1 cell CPT inconclusive and HT1080NT lethal -3%.
For Cc1cccc(C)c1NS(=O)(=O)c1ccc(OCCNS(C)(=O)=O)cc1 the results were DT40 TDP1 no CPT -19%, IL-1B inflam inh -2, HT1080 IDH1KD tx 1%, TDP1 cell CPT -5% and HT1080NT lethal 4%.
CCOC(=O)c1cnc(SCc2nc(N)nc(Nc3ccc(F)cc3)n2)nc1N was read as DT40 TDP1 no CPT inconclusive, IL-1B inflam inh -12, HT1080 IDH1KD tx inconclusive, TDP1 cell CPT inconclusive and HT1080NT lethal -20%.

Screens from PubChem.
